The values that follow come from publication PMC4552634, “A New Set of Chemical Starting Points with Plasmodium falciparum Transmission-Blocking Potential for Antimalarial Drug Discovery” (PLoS ONE, 2015).

The whole screen tested about 13,000 compounds, of which about 3,200 (25%) showed an effect of 50% or more. This is one part of the list.

As usually defined, the % Inhibition is the relative decrease from the control value, in per cent.

The test concerns P. falciparum stage V gametocytes. Details: BacTiter-Glo ATP luminescence viability of purified stage V gametocytes in 384-well plates, per cent inhibition versus DMSO. The settings on record: 48 h, 5 µM; inhibitor.
Regarding `CSc1cccc(Nc2nc3ccc(S(=O)(=O)NC(C)C(C)C)cc3n2[C@H](C)C(C)(C)C)c1` (stereo partly drawn) [TCMDC-136239], the “% Inhibition” value amounted to -63.84%.

For `COc1ccc2nccc([C@@H](O)CN3CCC(NC(=O)C(c4cc5ccccc5o4)N4CCN(C(c5ccccc5)c5ccccc5)CC4)CC3)c2c1` (stereo partly drawn) [TCMDC-140990], the “% Inhibition” value was 16.51%.

`CCCCCN1CCCC1CNS(=O)(=O)c1ccc(C(=O)Nc2ccc(C(F)(F)F)cc2)cc1` (stereo not drawn) [TCMDC-133682]: the “% Inhibition” value is listed as -15.48%.

For the molecule `Cc1ccc2[nH]cc(/C=C/C(=O)NC3CCC(CCN4CCc5ccc(C#N)cc5CC4)CC3)c2c1` (stereo not drawn) [TCMDC-139682], the “% Inhibition” value came to 84.8%.

For the molecule `N#Cc1cccc(C(=O)NC2CCN(CCCCCNC(=O)/C=C/c3ccc(Cl)c(Cl)c3)CC2)c1` [TCMDC-135841], the “% Inhibition” value is 88.37%.

On to `Cc1ccc(CN2CCCCC(NC(=O)c3cc4ccccc4s3)C2)cc1` (stereo not drawn) [TCMDC-141748], for which the “% Inhibition” value is given as -37.31%.

Take `O=C(N[C@H]1CCCC[C@H]1C(=O)O)c1ccccc1` [TCMDC-124293]: the “% Inhibition” value is reported as -3.601%.

`Cc1cc(C(F)(F)F)n2nc(C(=O)N(Cc3cncn3Cc3cccc(F)c3)CC3CC3)cc2n1` [TCMDC-132460]: the “% Inhibition” value is 0.2406%.

With `CCCC(C)NC(=O)c1cnn(-c2ccc(C(C)(C)C)cc2)c1OCc1ccc(Br)cc1` (stereo not drawn) [TCMDC-139598], the “% Inhibition” value is given as 11.83%.

On to `Cc1ccc(Nc2nc3cc(N(C)c4ccnc(Nc5cccc(CS(C)(=O)=O)c5)n4)ccc3o2)cc1` [TCMDC-141956], for which the “% Inhibition” value is reported as -42.21%.

Regarding `O=C(/C=C/c1ccc(Cl)c(Cl)c1)NCCCCCN1CCC(NS(=O)(=O)c2cc(Cl)cc(Cl)c2)CC1` [TCMDC-135905], the “% Inhibition” value was 1.117%.

Consider `COc1ccc(CNCc2ccccc2)cc1-c1ccc(S(=O)(=O)NCCN2CCCC2)s1` [TCMDC-132257], for which the “% Inhibition” value amounted to 102.1%.

For `Cc1cc(N[C@@H](CC(C)C)C(=O)NCc2cccs2)nc(Nc2ccccc2)n1` [TCMDC-134739], the “% Inhibition” value is recorded as -4.41%.

For the molecule `O=C(C=Cc1cccc(F)c1)NC1CCC(CCN2CCc3ccc(-c4cnccn4)cc3CC2)CC1` (stereo not drawn) [TCMDC-140326], the “% Inhibition” value is given as -57.13%.

`O=C1CC(C(=O)O)CC(=O)N1` [TCMDC-125482]: the “% Inhibition” value is recorded as 13.38%.

On to `N#Cc1ccc2c(c1)CN(CCC1CCC(NC(=O)c3cc4cnccc4[nH]3)CC1)CC2` (stereo not drawn) [TCMDC-139174], for which the “% Inhibition” value worked out at -27.42%.

`CCNC(=O)N[C@@H]1CN[C@@H](C#Cc2cc3c(Nc4ccc(OCc5cccc(F)c5)c(Cl)c4)ncnc3s2)C1` [TCMDC-135409]: the “% Inhibition” value came out at -11.09%.

As to `CN(CCN1CCCC1)c1nc2ccc(-n3cnc4cc(-c5ccc(Cl)cc5)sc4c3=O)cc2[nH]1` [TCMDC-138918], the “% Inhibition” value is reported as 5.034%.

Consider `COc1ccccc1N1CCN(CCCCNC(=O)c2ccc(NC(=O)c3ccc4ccccc4c3)cc2)CC1` [TCMDC-138109], for which the “% Inhibition” value came out at -15.04%.

Regarding `Cn1cnc2c(SCc3ccc(OCc4ccccc4)cc3)ncnc21` [TCMDC-136496], the “% Inhibition” value was -19.47%.

Consider `O=C(NCc1cccs1)[C@H](Cc1ccccc1)Nc1ccnc(NCC2CCCCC2)n1` [TCMDC-134708], for which the “% Inhibition” value is -6.926%.

For the molecule `COc1cc2nc(N(C)Cc3cccc(I)c3)nc(N)c2cc1OC` [TCMDC-131898], the “% Inhibition” value was found to be -39.77%.

In the case of `CC(C)Nc1ccc(Nc2ccnc3cc4ccccc4cc23)cc1` [TCMDC-123916], the “% Inhibition” value turned out to be -35.26%.

In the case of `Fc1ccc(NC(=S)NCCc2ccccc2)cc1` [TCMDC-123847], the “% Inhibition” value is on record as -9.114%.

For the molecule `Cc1cc(N2CCNCC2)c2cc(NC(=O)Nc3ccc(Cl)c(Cl)c3)ccc2n1` [TCMDC-139533], the “% Inhibition” value is on record as 55.92%.

Turning to `O=C(NCCCCN1CCC(c2cccc3ccccc23)CC1)c1ccc(NC(=O)c2ccc(Cl)cc2)cc1` [TCMDC-138340], the “% Inhibition” value is reported as -11.24%.

Regarding `CN1CCN(CC(O)CNC(=O)Nc2ccc(Br)cc2)CC1` (stereo not drawn) [TCMDC-134635], the “% Inhibition” value is recorded as 15.1%.

On to `CCCCNCc1cc(Cl)c2ccccc2c1O` [TCMDC-137599], for which the “% Inhibition” value was determined as 77.6%.

As for `CN1CC[C@H](N(Cc2ccccc2F)c2ccc(C#N)c(Cl)c2)C1` [TCMDC-137035], the “% Inhibition” value was 21.12%.

With `CC(C)(C)CNc1noc(-c2sccc2Br)n1` [TCMDC-134187], the “% Inhibition” value was -20.57%.

For the molecule `Cc1ccccc1C1CCN(C2CCC(NC(=O)C3=Cc4ccccc4OC3)CC2)CC1` (stereo not drawn) [TCMDC-133553], the “% Inhibition” value amounted to -49.51%.

`Cc1nc(C)c(CC(=O)Nc2ccc(-c3cccc(-c4nc5c(C)cccc5[nH]4)c3)cc2)s1` [TCMDC-136998]: the “% Inhibition” value is given as 88.79%.

On to `CN1CCC(NC(=O)c2cccc(Nc3cc(Nc4cccc(Br)c4)ncn3)c2)CC1` [TCMDC-124773], for which the “% Inhibition” value worked out at -81.1%.

Take `CCCCc1ccc(NC(=O)Nc2cccc(CCNCc3ccccc3)c2)cc1` [TCMDC-141911]: the “% Inhibition” value is given as -36.83%.

As to `CCCc1cc(Cc2cnc(N)nc2N)cc(OCCCCCC(=O)O)c1OC` [TCMDC-137182], the “% Inhibition” value was 2.989%.

Take `CC1CCC2(CC1)N=C(N)N=C(N)N2OCc1cc2ccccc2c2ccccc12` (stereo not drawn) [TCMDC-131590]: the “% Inhibition” value is listed as 22.45%.

Turning to `CC(C)n1ncc2c(C(=O)N3CCCCCC3)cc(-c3ccccc3)nc21` [TCMDC-125259], the “% Inhibition” value is listed as 6.769%.

With `CCCCN(CCCC)CCCCCCNc1c2ccccc2nc2ccccc12` [TCMDC-137519], the “% Inhibition” value was 114.2%.

Take `Cc1ccc(-c2nnc3c4ccccc4c(C)nn23)cc1S(=O)(=O)N1CCN(CCO)CC1` [TCMDC-124482]: the “% Inhibition” value is recorded as 63.32%.

In the case of `Cc1cc(N[C@@H](C)C(=O)Nc2ccccc2)nc(NCCc2ccc(F)cc2)n1` [TCMDC-134798], the “% Inhibition” value came out at 30.85%.

As to `COc1ccc(CNC2Cc3ccccc3C2)cc1-c1ccc(S(=O)(=O)NCCN2CCCC2)c(F)c1` [TCMDC-132266], the “% Inhibition” value is on record as 84.74%.

In the case of `COc1ccccc1-c1csc(C(=O)NCC2CCN(Cc3ccc(C(C)C)cc3)C2)c1` (stereo not drawn) [TCMDC-134510], the “% Inhibition” value was found to be -33.71%.

With `CC1(C)N=C(N)N=C(N)N1OCCSCc1cc(Cl)sc1Cl` [TCMDC-131620], the “% Inhibition” value was 30.29%.

Turning to `COc1ccc2nccc([C@@H](O)CN3CCC(NC(=O)C(=Cc4ccc(Cl)cc4Cl)c4ccc(-c5ccccc5)cc4)CC3)c2c1` [TCMDC-141109], the “% Inhibition” value is reported as 17.05%.

On to `Cc1ccc(/C=C/C(=O)NCCCCCN2CCN(C(=O)Nc3ccc(Cl)c(C(F)(F)F)c3)CC2)cc1` [TCMDC-136099], for which the “% Inhibition” value was 10.82%.

As to `CN(C)C(=S)N=Nc1c(O)[nH]c2ccccc12` [TCMDC-124262], the “% Inhibition” value came to -39.06%.

For the molecule `COc1ccc(OC)c(C(O)C(C)NCc2cc(Cl)ccc2O)c1` (stereo not drawn) [TCMDC-137921], the “% Inhibition” value was 36.34%.

`Cc1cc(NCc2ccccc2)nc2cc(O)ccc12` [TCMDC-125297]: the “% Inhibition” value is reported as 15.33%.

As for `O=C(/C=C/c1ccc(Cl)c(Cl)c1)NCCCCCN1CCC(NC(=O)Nc2ccc(C(F)(F)F)cc2)CC1` [TCMDC-135723], the “% Inhibition” value was determined as -19.76%.

Consider `Cc1cc(NC(=O)Nc2ccc3nc(C)oc3c2)c2cc(Cl)ccc2n1` [TCMDC-140076], for which the “% Inhibition” value turned out to be 38.43%.

Turning to `O=C(C=Cc1ccc(Cl)c(Cl)c1)NCCCCCN1CCCC(CCCNS(=O)(=O)c2cccc(C(F)(F)F)c2)C1` (stereo not drawn) [TCMDC-139593], the “% Inhibition” value was found to be 101.3%.

As to `CCOc1ccccc1C=CC(=O)Nc1ccc2nc(N3CCN(C)CC3)cc(C)c2c1` [TCMDC-123801], the “% Inhibition” value was -1.147%.

Take `O=C(Nc1ccccc1O)c1ccc(S(=O)(=O)c2ccc(Cl)cc2)cc1` [TCMDC-123689]: the “% Inhibition” value is listed as 47.63%.

On to `CC(C)COc1ccc(Cl)cc1Cc1ccc(-c2nc3ccc(CCN(C)C)cc3[nH]2)o1` [TCMDC-136891], for which the “% Inhibition” value was 30.85%.

Turning to `O=C(NC1CC1)c1ccc(N2CCCC(COc3ccccc3F)C2)nc1` (stereo not drawn) [TCMDC-134034], the “% Inhibition” value turned out to be 24.35%.

`COc1ccc(Cl)cc1-c1nc(C(=O)NCCN2CCCCC2)c(C)s1` [TCMDC-133714]: the “% Inhibition” value worked out at 60.47%.

With `CCN(CC)Cc1ccc(OC)c(-c2cc3c(-c4ccc(C(=O)O)c(C(C)C)c4)ccnc3[nH]2)c1` [TCMDC-135051], the “% Inhibition” value is on record as 59.03%.

Take `CC(C)(CNC(=O)/C=C/c1ccc(C(F)(F)F)cc1)CNc1cc(=O)c2ccccc2[nH]1` [TCMDC-139403]: the “% Inhibition” value is given as -57.07%.

For the molecule `COc1cc(CN2CCC(NC(=O)[C@H](Cc3ccccc3)NC(=O)Nc3ccc(Oc4ccccc4)cc3)C2)ccc1O` (stereo partly drawn) [TCMDC-140500], the “% Inhibition” value is -15.62%.

In the case of `CN1CCC=C(C(=O)NCC(C)(C)c2nc(-c3ccc(Cl)c(O)c3)c(-c3ccncc3)[nH]2)C1` [TCMDC-140700], the “% Inhibition” value was -7.132%.

`FC(F)(F)c1ccc2nc(-c3cccc(-c4cccc(CNCCc5ccncc5)c4)c3)[nH]c2c1` [TCMDC-132847]: the “% Inhibition” value came to 78.26%.

With `O=C(NCCN1CCCC1)c1cccc(-c2ccc(-c3nc4ccccc4[nH]3)s2)c1` [TCMDC-132319], the “% Inhibition” value is -6.335%.

On to `O=C(Nc1ccc(Oc2ccccc2)cc1)N1CCC(CCN2CCC(c3c[nH]c4ccccc34)CC2)CC1` [TCMDC-140190], for which the “% Inhibition” value came out at 106%.

As for `Cc1c(-c2ccccc2)ccc2[nH]cc(CC#N)c12` [TCMDC-139748], the “% Inhibition” value is given as 49.07%.

Turning to `O=C(NC1CCC(CN2CCC(c3c[nH]c4ccccc34)CC2)CC1)c1cc(-c2ccccc2Cl)n(-c2cccc(Cl)c2)n1` (stereo not drawn) [TCMDC-140354], the “% Inhibition” value was -13.83%.

Take `COc1cccc(CN2CCC(CCOC(c3ccccc3)c3ccccc3)CC2)c1O` [TCMDC-136041]: the “% Inhibition” value is -8.929%.

`Cc1cc(-c2ccc(NC(=O)N3CCc4cc(Br)c(N5CCN(C)CC5)cc43)cc2)cc(C)n1` [TCMDC-139279]: the “% Inhibition” value is reported as 26.15%.

In the case of `COc1cccc(NC(=O)c2nc(N3CCN(c4ccncc4)CC3)ccc2Cl)c1` [TCMDC-135104], the “% Inhibition” value turned out to be 27.68%.

As to `COc1ccc(CNCc2cccc(-c3ccc(-c4nc5ccccc5[nH]4)cc3)c2)cc1.O=C(O)C(F)(F)F` [TCMDC-132718], the “% Inhibition” value stood at 76.66%.

`C=Cc1sc(CNCCCNc2cc(=O)c3ccccc3[nH]2)c(C)c1Br` [TCMDC-141064]: the “% Inhibition” value was -9.308%.

Take `Cc1ccc2ccncc2c1N` [TCMDC-138025]: the “% Inhibition” value is recorded as -56.11%.

Take `O=C(/C=C/c1ccc(Cl)c(Cl)c1)NCCCCCN1CCC(NC(=S)Nc2ccc(Cl)c(Cl)c2)CC1` [TCMDC-135903]: the “% Inhibition” value was found to be -7.54%.
